# PubChem BioAssay (NCI)
# This is part of a sample that, as a whole, favours compounds with a hit. Of some 83,000 tested, about 20% had one in any assay.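 Method: cells in 96-well plates; compound added at one concentration; 48 h incubation; percent growth measured; values under 10 scored active.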 The source made the active and inactive calls.
# System: SK-MEL-5 melanoma
# Test: NCI-60 one-dose screen, 48 h (100 = growth as untreated, 0 = no growth, -100 = all killed)
# Conditions: 10 µM unless noted
row,SMILES,growth
1,COc1ccc2c(CCCCC(c3ccccc3)c3ccccc3)c3[n+](cc2c1OC)CCc1cc2c(cc1-3)OCO2,-99.5% (active)
2,CCN1CCN(c2cc(C)nc(N(CCCNc3ccnc4cc(Cl)ccc34)Cc3ccc4c(c3)OCO4)n2)CC1,-95.7% (active)
3,O=C(Nc1ccc(C(=O)Nc2ccc(C3=NCCCN3)cc2)cc1)Nc1ccc(C2=NCCCN2)cc1,54.7% (inactive)
4,CCOC(=O)C1=C(C)N=C2Sc3cc(OC(F)(F)F)ccc3N2[C@H]1c1ccccn1,38.5% (inactive)
5,Nc1c2c(c(O)c3c1=C(CO)C=N3)=NCCS2,-99.1% (active)
6,C[C@@H](C[C@H](CCO)c1cc(C(F)(F)F)cc(C(F)(F)F)c1)c1ccc2ccccc2c1,105% (inactive)
7,CN(N)c1nc2sc3c(c2c(=O)[nH]1)CCCC3,106% (inactive)
8,Cc1cc(N(CCNc2ccnc3cc(Cl)ccc23)Cc2ccc3c(c2)OCO3)nc(N2CCN(C)CC2)n1,-96.1% (active)
9,C[N+](C)(CCOC(c1ccccc1)c1ccccc1)CC(=O)OCc1ccccc1,98.1% (inactive)
10,CC1(/C=N/NC(N)=S)NC(=O)NC1=O (centres undefined),100% (inactive)
11,[2H]C1([2H])[C@H](C)O[C@H](C)C([2H])([2H])N1c1ccc(NC(=O)c2cccc(-c3ccc(OC(F)(F)F)cc3)c2C)cn1,53.9% (inactive)
12,N#Cc1cc2[nH]c3ccc(OC(F)(F)F)cc3c2oc1=O,70.8% (inactive)
13,COc1ccc2c(c1OC)C(=O)O[C@@H]2[C@H]1c2c(c(C#CC#Cc3ccc(F)c(F)c3)c3c(c2OC)OCO3)CCN1C,66.2% (inactive)
14,CCC1(/C=N/NC(N)=S)NC(=O)NC1=O (centres undefined),102% (inactive)
15,CC(C)C1CCC(C)C(C2(C#N)C(N)=NC(N)=C2C#N)C1=O (centres undefined),101% (inactive)
16,NC(=O)c1n[nH]n2c1nc(=O)c1c3c(sc12)CCCC3,-31.5% (active)
17,CCOC(=O)C1=C(C)NC(=O)NC1c1cc(=O)oc2ccc(C)cc12 (centres undefined),98.2% (inactive)
18,C=CC(=O)N(C)[C@H]1C[C@H]2OC(C)(C1OC)n1c3ccccc3c3c4c(c5c6ccccc6n2c5c31)C(=O)NC4 (some centres undefined),-94.3% (active)
19,Cc1cc2c(-c3nc4ccccn4c3Nc3cccc4ccccc34)c(O)c(O)cc2c(O)c1-c1c(C)cc2c(-c3nc4ccccn4c3Nc3cccc4ccccc34)c(O)c(O)cc2c1O,1.82% (active)
20,N#CC1(C#N)C(c2cccs2)NC(c2cccs2)C1(C#N)C#N (centres undefined),114% (inactive)

row,SMILES,growth
1,CC1CCC(n2cnc3c(Cl)ncnc32)O1 (centres undefined),91% (inactive)
2,Oc1ccc(/C=N/Nc2nnc(N/N=C/c3ccc(O)cc3O)c3ccccc23)c(O)c1,-17.7% (active)
3,CCc1ccc(/C=C/c2ccc(O)c3ncccc23)[n+](C)c1,26.3% (inactive)
4,COc1ccc(OC)c(NC2=C(SCCc3ccccc3)C(=O)c3ccccc3C2=O)c1,80.9% (inactive)
5,CCN1/C(=C/C=C/c2n(-c3ccccc3)c3ccc(-c4nc5ccccc5s4)cc3[n+]2CC)N(c2ccccc2)c2ccc(-c3nc4ccccc4s3)cc21,-59.2% (active)
6,COC(=O)c1[nH]cnc1/N=N/N(C)CCO,102% (inactive)
7,O=C1CC(c2ccc(Cl)cc2)c2ncn(-c3cccc(Cl)c3)c2N1 (centres undefined),34.1% (inactive)
8,COC(=O)CC[C@@H](C)[C@H]1CC[C@H]2C3CC[C@@H]4C[C@@H]5CC[C@]4(C)[C@@]3(O5)[C@H](Br)[C@@H](Br)[C@]12C (some centres undefined),99.3% (inactive)
9,CC(=O)OCCC/C(=C\c1ccc2ccccc2c1)[N+](=O)[O-],-94% (active)
10,COc1cc(-c2cc(-c3ccc(Nc4ccnc5cc(Cl)ccc45)cc3)nc(N3CCOCC3)n2)cc(OC)c1OC,28% (inactive)
11,CCOC(=O)Sc1ncnc2nc[nH]c12,74.1% (inactive)
12,COc1cc2c3c(c1)nc(C)n3CCC2,97.4% (inactive)
13,CCCCCCCC(=O)SCC/C=C/[C@@H]1CC(=O)NCc2cccc(n2)C2=N[C@@](C)(CS2)C(=O)N[C@@H](C(C)C)C(=O)N1,22.2% (inactive)
14,COc1ccc2c(CCc3ccc(Cl)cc3)c3[n+](cc2c1OC)CCc1cc2c(cc1-3)OCO2,18.2% (inactive)
15,CC(=O)C(C(C)=O)C(c1ccccc1)C(C(C)=O)C(C)=O,97.2% (inactive)
16,Cc1ccc(NC(=O)NC(=O)CSc2nc3ccccc3nc2C)cc1,38.7% (inactive)
17,Cc1cc(N(CCNc2ccnc3cc(Cl)ccc23)Cc2ccc3c(c2)OCO3)nc(N2CCCC2)n1,-96.9% (active)
18,O=C(Nc1ccc(C2=NCCCN2)cc1)c1ccc(C(=O)Nc2ccc(C3=NCCCN3)cc2)nc1,99.3% (inactive)
19,COC(=O)C1=C(C(=O)OC)C23C=C(C)C1C2=C(C)C1(CC1)[C@@](C)(O)C3=O (some centres undefined),-75.7% (active)
